Measurements reported in the OligoGym collection.

The sequences below were run against NAGA (assay: pooled miR-30 sensor sort-seq; sequence = guide strand). Settings: shRNA.
Further: reference of the scale not given here.

Sequence | sensor-assay potency score (higher = more potent)
TCATATATCACAGACCCGGTGA | -0.0849
TTGATTTTGATCATGAGTGGAT | 0.182
TTGTCCAGCATCAGCACCTGGG | -0.84
TTGTCCAGTGTGGTGCCTGGGT | -0.646
TTGATGATCACTGTGAAGTTGG | 0.614
TTGGACAGGGCATAGAACCTGG | -0.532
TTGAGCATGTCTACCTTCCACT | -1.03
TGAAGTTGGTTTCATCTCGGAG | -0.453
TTGCTCAGCAACGTCTGTGGGG | -0.463
TTCGAAAACTTCCAAATCCTGA | -0.213
TTCGATGAGAGATTTTTCCTTG | 0.59
TTTTCCTTGTGAATCCTGCGTC | 0.331

The sequences below were run against NAGPA in the same assay as above. Settings: shRNA.

Sequence | sensor-assay potency score (higher = more potent)
AAGCCGAATAGTGCAAGCCGGA | -1.15
TGTCTCGTCACACTCTGTGGCT | -0.832
AGTAGCAAGTCGTCGTCGCGGG | -1.2
TGTGTCTCGTCACACTCTGTGG | -1.05
